The text below walks through data of PubChem BioAssay AID493229 (Broad Institute, 2011).

Entries with a potency or affinity are not part of this list. Results filed as inconclusive are left out. Activity calls are given as the source filed them. No rule for the calls is given here.

This experiment deals with Protein RecA (Mycobacterium tuberculosis (strain ATCC 25618 / H37Rv)) (UniProt P9WHJ3). In words: Mycobacterium tuberculosis RecA intein splicing inhibitors, confirmatory dry powder dose response (AID 493229). Particulars: biochemical plate reader; series mostly up to 35 µM.
Sequence of Protein RecA (Mycobacterium tuberculosis (strain ATCC 25618 / H37Rv)) (P9WHJ3 whole entry, looked up): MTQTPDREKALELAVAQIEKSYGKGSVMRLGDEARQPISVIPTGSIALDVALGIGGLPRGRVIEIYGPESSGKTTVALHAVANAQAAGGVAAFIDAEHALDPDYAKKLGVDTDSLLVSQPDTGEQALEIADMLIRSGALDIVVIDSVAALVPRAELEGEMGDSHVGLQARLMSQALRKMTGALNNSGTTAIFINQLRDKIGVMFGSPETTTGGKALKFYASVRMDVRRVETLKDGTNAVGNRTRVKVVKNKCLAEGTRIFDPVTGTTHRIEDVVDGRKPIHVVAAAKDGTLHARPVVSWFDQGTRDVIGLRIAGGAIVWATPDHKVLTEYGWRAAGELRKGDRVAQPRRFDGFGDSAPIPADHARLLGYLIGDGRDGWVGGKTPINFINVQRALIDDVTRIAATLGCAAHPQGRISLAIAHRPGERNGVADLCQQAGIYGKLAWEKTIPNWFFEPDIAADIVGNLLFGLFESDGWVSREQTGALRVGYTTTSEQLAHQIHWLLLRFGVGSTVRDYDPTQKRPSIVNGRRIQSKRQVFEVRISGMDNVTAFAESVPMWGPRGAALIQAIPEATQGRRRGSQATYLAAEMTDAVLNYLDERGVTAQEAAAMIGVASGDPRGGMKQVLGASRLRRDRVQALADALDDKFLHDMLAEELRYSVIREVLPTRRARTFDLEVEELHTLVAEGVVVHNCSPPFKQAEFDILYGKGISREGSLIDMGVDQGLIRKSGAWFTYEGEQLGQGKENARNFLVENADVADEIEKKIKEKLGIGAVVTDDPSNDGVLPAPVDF

As to `Nc1cn(-c2ccccc2)nc1-c1ccc(F)cc1`, the outcome was inactive.
